Screening results: PubChem, several laboratories
This is a sample that favours compounds with a hit; in the whole collection about 6.7% have one here.
BoNT A protease: BoNT/A light chain protease inhibitors, primary screen, biochemical, flow cytometry, MLPCN library | inhibition, % at 10 µM | 360,000 tested, 0.17% active | Botulinum neurotoxin type A light chain protease (Clostridium botulinum A str. ATCC 3502) | multiplex microsphere protease substrate cleavage | AID 588499, 2011
Mtb FBA inh: Mtb FBA enzyme inhibitors, primary screen, biochemical, fluorescence, strain H37Rv | inhibition, % at 1 µM | 360,000 tested, 2.3% active | AID 588726, 2011 | purified M. tuberculosis FBA, fluorescence read-out; in the data active = inhibition above about 27%
Target sequence (P9WQA3 whole entry, looked up): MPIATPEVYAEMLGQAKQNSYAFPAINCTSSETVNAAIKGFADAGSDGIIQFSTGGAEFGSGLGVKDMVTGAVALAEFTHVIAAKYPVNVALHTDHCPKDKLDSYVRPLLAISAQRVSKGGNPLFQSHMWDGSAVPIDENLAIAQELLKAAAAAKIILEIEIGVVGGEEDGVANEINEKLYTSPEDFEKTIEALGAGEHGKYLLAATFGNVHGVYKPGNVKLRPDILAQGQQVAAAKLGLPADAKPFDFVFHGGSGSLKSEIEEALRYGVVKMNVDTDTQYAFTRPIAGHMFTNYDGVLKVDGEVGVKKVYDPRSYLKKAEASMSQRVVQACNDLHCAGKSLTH
Autofluor counter: flagged as autofluorescent in microsphere protease counterscreen | compound autofluorescence counterscreen, microsphere flow cytometry; hits give high values | fluorescence intensity (no concentration beside the values) | 360,000 tested, 3.1% active; in the data active = fluorescence intensity above about 16000; inconclusive = no clear call, values can overlap the other calls
BoNT-F LC inh: BoNT/F light chain protease inhibitors, primary screen, biochemical, flow cytometry, MLPCN library | Botulinum neurotoxin type F light chain protease (Clostridium botulinum) | Multiplex microsphere protease cleavage assay | inhibition, % at 10 µM | 360,000 tested, 0.22% active | AID 588497, 2011; in the data active = inhibition above about 35%, passing the limit was not always enough; inconclusive = no clear call, values can overlap the other calls
Anthrax LF inh2: Bacillus anthracis LF protease inhibitors, primary screen, biochemical, multiplex microsphere, MLPCN library; 360,000 tested, 0.12% active; multiplex microsphere protease cleavage assay; inhibition, % at 10 µM
GDH-TPI inh: GDH-TPI coupling enzyme inhibitors, primary screen, artefact control for M. tuberculosis FBA inhibitor project, biochemical, absorbance, full deck. GDH-TPI coupled enzyme counterscreen, NADH absorbance. inhibition, % at 4.8 µM. 360,000 tested, 1.2% active. AID 588335, 2011; in the data active = inhibition above about 30%
BoNT-A LC CP1: BoNT/A light chain protease inhibitors, confirmation, biochemical, flow cytometry, cherry pick 1 | inhibition, % at 10 µM | shares compounds with BoNT-F LC inh | 720 tested, 3% active | multiplex microsphere protease assay | AID 602139, 2011; in the data active = inhibition above about 32%
BoNTF LC inh 1: BoNT/F light chain protease inhibitors, confirmation, biochemical, flow cytometry, cherry pick 1; multiplex microsphere protease cleavage assay; inhibition, % at 10 µM; 720 tested, under 10 active; shares compounds with BoNT-F LC inh; AID 602140, 2011; call rule not given here
Anthrax LF CP1: Bacillus anthracis LF protease inhibitors, confirmation, biochemical, multiplex microsphere, cherry pick 1; multiplex microsphere protease cleavage assay; shares compounds with BoNT-F LC inh; AID 602142, 2011; inhibition, % at 10 µM; 720 tested, under 10 active; call rule not given here
Hits are given with their value; - = inactive; ? = inconclusive; . = not tested or not shown. Cut-off read from the data, not from the text of the source, unless noted: active = inhibition above about 30%; inconclusive = no clear call, values can overlap the other calls; inactive = below that.

SMILES	BoNT A protease	Mtb FBA inh	Autofluor counter	BoNT-F LC inh	Anthrax LF inh2	GDH-TPI inh	BoNT-A LC CP1	BoNTF LC inh 1	Anthrax LF CP1
O=c1oc2ccc3ccccc3c2c2c1SC(C(F)(F)F)C2 (stereo unspecified)	-	-	-	-	-	-	.	.	.
Cc1cc(C)c(S(=O)(=O)Nc2ccc(-c3cn4ccccc4n3)cc2)c(C)c1	-	-	-	-	-	-	.	.	.
CC1CCCC(N2CCN(C(=O)c3ccccc3F)CC2)C1 (stereo unspecified)	-	-	-	?	38	-	-	-	-
CCN(CC)C(=O)c1sc2nc(-c3cccs3)cc(-c3ccc(Cl)cc3)c2c1N	53	-	-	-	39	-	-	-	-
Cc1cc(C)c(NC(=O)CN(C)S(=O)(=O)c2ccc3c(c2)n(C)c(=O)c(=O)n3C)c(C)c1	-	-	-	-	-	-	.	.	.
COc1cc(SC)ccc1C(=O)NCCN1CCOCC1	-	-	-	?	37	-	-	-	-
Cc1ccc(Nc2nc(C)cc(C)n2)c(Br)c1	32	-	-	35	-	-	-	-	-
Cc1ccc(NC(=O)CCc2ccc(C)o2)c(Br)c1	-	-	-	91	-	-	-	-	-
COCCNC(=O)C(=O)Nc1ccc(Br)cc1	-	-	-	-	-	-	.	.	.
O=C(O)CSc1nnc(-c2ccc(Cl)cc2)n1-c1ccccc1	-	-	-	36	-	-	-	-	-
Cc1ccc(C(=O)N2N=C(c3ccc(NS(C)(=O)=O)cc3)CC2c2cccs2)cc1 (stereo unspecified)	-	-	-	-	-	-	.	.	.
COc1cc(OC)cc(OCC(O)Cn2cnc3cc(C)c(C)cc32)c1 (stereo unspecified)	-	-	-	-	-	-	.	.	.
CCN(CC)C(=O)Oc1ccc2c(=O)c(-c3ccc(OC)cc3)coc2c1	-	-	-	-	-	-	.	.	.
COc1ccc(NC(=O)c2cc(C)nc3ccccc23)cc1S(=O)(=O)N1CCOCC1	-	-	-	-	-	-	.	.	.
CC1Oc2ccccc2N(CC(=O)NC2CCCC2)C1=O (stereo unspecified)	-	-	-	35	-	-	-	-	-
CCOc1c(Br)cc(C(N)=O)cc1OCc1ccccc1	-	-	-	36	-	-	-	-	-
O=C(Nc1ccccn1)c1ccc(Br)c(S(=O)(=O)N2CCCC2)c1	-	-	-	-	-	-	.	.	.
O=C(CCN1CCOCC1)Nc1c(-c2ccccc2)c2cc(Br)ccc2[nH]c1=O	-	-	-	-	-	-	.	.	.
Cc1cccc(C(C)C)c1NC(=O)C1CN(S(=O)(=O)c2ccccc2)CCN1S(=O)(=O)c1ccccc1 (stereo unspecified)	38	-	-	-	37	-	-	-	-
O=C(N/N=C/c1ccncc1)c1cc2ccccc2o1	-	-	-	-	-	-	.	.	.
COc1ccccc1CCC(=O)Nc1ccc2c(c1)CN(Cc1ccc(C)o1)CC2	-	-	-	-	-	-	.	.	.
Cc1cc(-c2nnc(SCC(=O)Nc3ccccc3)n2C)no1	?	-	-	?	32	-	-	-	-
CCOc1cccc(-c2c(C(=O)N/N=C/c3c(F)cccc3Cl)nnn2-c2nonc2N)c1	-	-	-	-	-	-	.	.	.
COc1ccccc1N1CCN(C(=O)c2cc3c(=O)n4ccccc4nc3s2)CC1	.	-	.	.	.	-	.	.	.
CS(=O)(=O)N1N=C(c2ccccc2)CC1c1ccc2c(c1)OCO2 (stereo unspecified)	70	-	19512	-	-	-	50	.	-
SMILES	BoNT A protease	Mtb FBA inh	Autofluor counter	BoNT-F LC inh	Anthrax LF inh2	GDH-TPI inh	BoNT-A LC CP1	BoNTF LC inh 1	Anthrax LF CP1
O=[N+]([O-])c1ccc(N2N=C(c3ccco3)CC2c2ccccc2)cc1 (stereo unspecified)	32	-	-	-	-	-	-	-	-
COc1ccccc1N1N=C(c2ccc([N+](=O)[O-])cc2)CC1c1ccccc1 (stereo unspecified)	38	-	16503	-	-	-	48	-	-
N#Cc1ccc(S(=O)(=O)NC2CCCCNC2=O)cc1 (stereo unspecified)	-	-	-	42	-	-	-	-	-
COc1ccc(C(=O)NCC2CCCO2)cc1 (stereo unspecified)	-	-	-	36	-	-	-	-	-
CC(=O)c1ccc(OCC(O)Cn2nnc3ccccc32)cc1 (stereo unspecified)	-	-	-	-	-	-	.	.	.
CCC(=O)Nc1nc(CC(=O)Nc2ccccc2OC)cs1	-	-	-	-	-	-	.	.	.
S=C(NCC(c1ccco1)N1CCCC1)Nc1ccccc1 (stereo unspecified)	-	-	-	-	-	-	.	.	.
Cc1nc(C)c(-c2ccn(C(=O)NC(C)C)n2)s1	-	-	-	38	-	-	-	-	-
CCCCN(C)C(=O)c1cc2cc3ccc(OC)cc3nc2s1	-	-	-	-	-	-	-	-	-
CC(=O)Nc1cncc(-c2cccc(C(=O)N(C)C)c2)n1	-	-	-	-	-	-	.	.	.
COc1ccccc1CN1CCSCC1	-	-	-	71	-	-	-	-	-
CCC/C(=N\NC(=O)CNC(=O)c1ccc(Cl)cc1)c1ccccc1	-	-	-	-	-	-	.	.	.
CN1CCN(C(=O)CN2C(=O)CC(C)(C)S(=O)(=O)c3ccccc32)CC1	-	-	-	-	-	-	.	.	.
COc1c(N)c2ccccc2[nH]c1=O	-	-	-	-	-	-	.	.	.
Cn1cnnc1SCC(=O)Nc1ccc(S(N)(=O)=O)cc1	-	-	-	37	34	-	-	-	-
O=C(Cc1cccs1)N/N=C/C=C/c1ccccc1[N+](=O)[O-]	-	-	-	?	-	-	.	.	.
CCn1c(O)c(N=Nc2ccc(S(=O)(=O)N3CCOCC3)cc2)c(=O)n(CC)c1=S	-	-	-	-	-	-	.	.	.
COc1ccc(-c2nnc(OC)c3ccccc23)cc1	-	-	-	37	-	-	-	-	-
CCOC(=O)c1cnc2c(C(=O)OCC)cnn2c1N	-	-	-	?	31	-	-	-	-
CN(CC(=O)Nc1ccc(F)cc1)C(=O)COC(=O)Cc1cccs1	-	-	?	40	-	-	-	-	-
O=C(CSc1nccc(=O)[nH]1)c1c[nH]c2ccccc12	-	-	-	-	-	-	.	.	.
